Measurements published in PubChem BioAssay AID1851 (National Center for Advancing Translational Sciences (NCATS), 2009).
Among all 16,000 compounds or so, about 2,600 (16%) were called active. About 20% were inconclusive and are not listed. The list is a sample of the results. Values without a mark were called inactive. Calls follow the shape of the dose curve; as a rule, active = well fitted curve in the direction sought with a large enough effect; inconclusive = small, poorly fitted or top-dose-only effect, or effect the other way; inactive = no such curve, though single readings can be large or run the other way.
% is scaled to controls: 0 for no effect and ±100 for the full control effect.

These compounds were tested against Cytochrome P450 2D6 (Homo sapiens) (UniProt P10635) (assay: Cytochrome panel assay with activity outcomes). Conditions: recombinant CYP, pro-luciferin dealkylation, luminescence, p450-cyp2d6; series mostly up to 57.1 µM; activity, negative = inhibition: at the top concentration.
Chain of Cytochrome P450 2D6 (Homo sapiens) (P10635 whole entry, looked up): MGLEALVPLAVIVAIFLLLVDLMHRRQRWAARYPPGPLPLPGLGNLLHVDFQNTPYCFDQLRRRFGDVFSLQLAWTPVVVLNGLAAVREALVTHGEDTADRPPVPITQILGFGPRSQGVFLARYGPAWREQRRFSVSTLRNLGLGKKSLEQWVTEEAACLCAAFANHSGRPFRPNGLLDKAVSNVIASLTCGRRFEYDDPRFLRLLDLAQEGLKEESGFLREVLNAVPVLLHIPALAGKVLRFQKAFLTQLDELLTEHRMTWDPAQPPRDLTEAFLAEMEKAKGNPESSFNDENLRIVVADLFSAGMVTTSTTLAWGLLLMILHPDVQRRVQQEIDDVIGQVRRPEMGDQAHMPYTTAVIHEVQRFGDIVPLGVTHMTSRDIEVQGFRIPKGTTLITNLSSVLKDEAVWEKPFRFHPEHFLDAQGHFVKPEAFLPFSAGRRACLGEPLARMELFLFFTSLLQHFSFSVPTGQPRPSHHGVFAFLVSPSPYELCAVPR
In the case of COCCCNC(=O)/C=C/c1ccc(Cl)cc1, the “activity, negative = inhibition” value was -4.47%. For CCS(=O)(=O)N1CCC(C(=O)NCc2cccnc2)CC1, the “activity, negative = inhibition” value was -6.02%. COC(=O)NCC(c1cccnc1)N1CCN(c2ccccc2OC)CC1 (configuration not stated) was tested, and the “activity, negative = inhibition” value was -15.4%. In the case of NC(=O)c1nn(-c2ccccc2)c(=O)cc1O, the “activity, negative = inhibition” value was 7.3%. C#C[C@]1(O)CC[C@@H]2[C@H]3CCc4cc(OC)ccc4[C@@H]3CC[C@@]21C gave an activity, negative = inhibition of 0.842% [at 25.6 µM]. For CC(=O)OC[C@@H]1O[C@H](C/C=N\O[C@@H](C)CN2CCCCc3nc(C)c(C)cc32)C=C[C@@H]1OC(C)=O, the AC50 was 3.16 µM (active). O=C(Nc1nccs1)c1sc2cc(Cl)ccc2c1Cl was tested, and the “activity, negative = inhibition” value was -8.42%. With CC(C)CCOc1ccc(NC(=O)C2OC3OC(C)(C)OC3C3OC(C)(C)OC23)cc1 (configuration not stated) the “activity, negative = inhibition” value was 0.481%. With Clc1ccc2c(N3CCC(CCC4CCN(c5ncnc6cc(Cl)ccc56)CC4)CC3)ncnc2c1 the AC50 was 0.794 µM (active). In the case of COc1ccc(-c2nc(-c3cccc(C)c3)nc(N3CCN(C)CC3)c2C#N)cc1, the “activity, negative = inhibition” value was -4.97%. For CCc1c(C)c(C#N)c2nc3ccccc3n2c1N1CCN(c2cc(C)ccn2)CC1, the “activity, negative = inhibition” value was -6.92%. For Cc1cccc(NC(=O)c2cc(N3C(=O)CCC3=O)ccc2Cl)n1, the “activity, negative = inhibition” value was 5.17%. COc1ccccc1OCCCOc1ccc([N+](=O)[O-])cc1Cl was tested, and the AC50 was 11.2 µM (active). CCn1c(=O)[nH]c2ccccc2c1=O was tested, and the “activity, negative = inhibition” value was -1.92%. With CSc1nc(N)nc(SCC(=O)Nc2ccc(Cl)cc2)c1C#N the AC50 was 2.24 µM (active). COc1ccc(-n2c(=O)c(C)nc3cnc(N4CCOCC4)nc32)cc1 was tested, and the “activity, negative = inhibition” value was -1.02%. For Cc1ccc(-n2c3c(c(=O)[nH]c2=O)C(NS(=O)(=O)c2ccc(C)cc2)(C(F)(F)F)C(=O)N3)cc1 (configuration not stated), the “activity, negative = inhibition” value was -0.859%. For Cc1ccc(NC(=O)N/C=C/c2ccc(Cl)cc2)cc1, the “activity, negative = inhibition” value was 8.55%. O=C(Cn1cnc2ccccc21)NC(c1ccccc1)c1ccccc1 was tested, and the AC50 was 7.08 µM (active). With COc1cccc(-c2cc(C(=O)N/N=C/c3ccc(OC)c(COC(C)=O)c3)c3ccccc3n2)c1 the “activity, negative = inhibition” value was 32%. In the case of COc1ccc(NC(=O)N2CCCC3(CCN(C(=O)c4cccc(F)c4)CC3)C2)cc1, the “activity, negative = inhibition” value was 1.41%. In the case of CCN(CC)S(=O)(=O)N1CCC(C(=O)NCc2ccc(C)cc2)CC1, the “activity, negative = inhibition” value was -6.16%. With Cn1nnnc1SCc1ccccc1[N+](=O)[O-] the “activity, negative = inhibition” value was -7.73%. In the case of O=C1C(Cl)=C(Nc2ccc(S(=O)(=O)Nc3ccccn3)cc2)C(=O)c2ccccc21, the AC50 was 3.16 µM (active). With COc1ccc(OC)c2[nH]c(=O)c(CCNC(=O)C3CCCCC3)cc12 the “activity, negative = inhibition” value was 12.1%. With CS(=O)(=O)N1CCC2(CCCN(C(=O)Nc3cccc(F)c3)C2)CC1 the “activity, negative = inhibition” value was -4.34%. In the case of CCCCc1ccc(NC(=S)NCc2cccs2)cc1, the AC50 was 4.47 µM (active). Compound Nc1ccc(S(=O)(=O)NC(=O)c2ccccc2)cc1 has an activity, negative = inhibition of 10.2% [at 25.6 µM]. With CC(C)CO/N=C1/[C@H]2O[C@@H]2[C@@H](O)[C@H]2[C@H]1CCn1c(=O)n(C)c(=O)n12 the “activity, negative = inhibition” value was 1.5% [at 11.4 µM]. With COc1ccc(-c2cc(C(=O)NCc3cccnc3)no2)cc1OC the “activity, negative = inhibition” value was -16.4%. O=C(CSc1nc(-c2ccccc2)nc2ccccc12)Nc1nccs1 was tested, and the “activity, negative = inhibition” value was -12.9%. In the case of O=S(=O)(/N=C(\Sc1ccccc1)c1ccccc1)c1ccc(Cl)cc1, the “activity, negative = inhibition” value was -7.46%. O=C(O)c1sc2cc(C(F)(F)F)cnc2c1-c1ccccc1 was tested, and the “activity, negative = inhibition” value was 4.15%. With O=C(Nc1ccc(Oc2ccccc2)cc1)C1CCN(c2c3c(nc4ncnn24)CCC3)CC1 the AC50 was 12.6 µM (active). With O=c1c(C=Nc2ccc(Oc3ccccc3)cc2)c[nH]n1-c1cccc(Cl)n1 the “activity, negative = inhibition” value was -11.3%. For OCCNc1ncnc2c1ncn2[C@@H]1O[C@@H](CO)[C@H](O)[C@@H]1O, the activity, negative = inhibition was 3.15% [at 11.4 µM]. For Cc1cc(O)c(C(C)C)cc1NC(=O)Nc1cccc2ccccc12, the activity, negative = inhibition was -5.76% [at 11.4 µM]. COc1cccc(-c2nccc(N(C)Cc3ccco3)n2)c1 was tested, and the AC50 was 1.26 µM (active). Clc1ccccc1-c1nc(-n2ccnc2)c2ccccc2n1 was tested, and the AC50 was 12.6 µM (active). CC(C)=CCC/C(C)=C/CO/N=C1/C[C@@H](O)[C@@H](O)[C@@H]2[C@@H]3C(=O)N(C4CCCCC4)C(=O)[C@H]3CC[C@H]12 was tested, and the “activity, negative = inhibition” value was -9.81% [at 11.4 µM]. CO[C@@H]1COC(=O)C/C=C\[C@@H](C)COC(=O)[C@H](COCc2ccccc2)NC(=O)C/C=C\[C@H]1C was tested, and the activity, negative = inhibition was 10.2% [at 11.4 µM]. CCOC(=S)NC(=O)c1sc2ccccc2c1Cl was tested, and the “activity, negative = inhibition” value was -9.37%. N#Cc1ccccc1-c1cncnc1NCc1cccnc1 was tested, and the “activity, negative = inhibition” value was -4.85%. CCC(C)NC(=O)C1CCCN(C(=O)NC2CCCCC2)C1 (configuration not stated) was tested, and the “activity, negative = inhibition” value was 7.72%. In the case of CCOc1c2ccc(C(=O)NCCCCc3ccccc3)cc2nn1C, the AC50 was 0.282 µM (active). For CCC(CC)C(=O)c1c[nH]c(C(=O)NCCCN2CCOCC2)c1, the “activity, negative = inhibition” value was -6.79%. COc1ccccc1NC(=O)CCc1c(C)[nH]c(=O)c(C#N)c1C was tested, and the “activity, negative = inhibition” value was -20.1%. With CC1CCC(C(=O)NC(C(=O)N2CCC(N3CCCCC3)CC2)C(C)C)CC1 (configuration not stated) the “activity, negative = inhibition” value was -5.87%. In the case of OC[C@@H](O)CNc1ncnc2ccccc12, the activity, negative = inhibition was 3.48% [at 11.4 µM]. For COC(=O)C(C(=O)OC)C(C[N+](=O)[O-])c1ccc(OC)c(OC)c1 (configuration not stated), the “activity, negative = inhibition” value was 11.8%. For N#C/C(=C\c1ccc(O)c(O)c1)C(=O)NCCCc1ccccc1, the AC50 was 31.6 µM (active). O=C(c1cnccn1)N1CCC[C@@]2(CCN(c3ccncc3)C2)C1 was tested, and the “activity, negative = inhibition” value was 4.46%. Compound O=C(O)CNc1ccc(C(=O)O)cc1 has an activity, negative = inhibition of 8.05% [at 11.4 µM]. For N#Cc1cccc(NC(=O)N2CCC3(CC2)CCN(C(=O)c2ccco2)CC3)c1, the “activity, negative = inhibition” value was -12.3%. With Cn1c(=O)c(-c2ccc(Cl)cc2)nc2cncnc21 the “activity, negative = inhibition” value was 2.69%. With Cc1nc(S(=O)(=O)N(C)c2ccccc2)c(C#N)c(C)c1Cl the “activity, negative = inhibition” value was -18.8%. With Cc1ncc([N+](=O)[O-])n1CCOC(=O)NC(NCc1ccccc1)C(Cl)(Cl)Cl (configuration not stated) the “activity, negative = inhibition” value was -19.7%. For C/C(N)=C(/C#N)C(=O)COc1ncnc2ccc(Br)cc12, the “activity, negative = inhibition” value was -0.639%. With COc1cccc(Nc2ncc3nc(-c4cccs4)c(=O)n(-c4ccccc4)c3n2)c1 the “activity, negative = inhibition” value was 4.06%. Compound CC1(C)CC(=O)C(C(c2cccc(O)c2O)C2C(=O)CC(C)(C)CC2=O)C(=O)C1 has an activity, negative = inhibition of -12.6% [at 11.4 µM]. With CCCc1cc(=O)oc2c(CN3CCOCC3)c(O)ccc12 the AC50 was 2.24 µM (active). COCCn1c(=O)c(C)nc2cnc(N3CCN(C)CC3)nc21 was tested, and the “activity, negative = inhibition” value was 14.1%. CCC1Oc2ccccc2N(CC(=O)NCCCN2CCCCC2C)C1=O (configuration not stated) was tested, and the AC50 was 3.16 µM (active). C[N+](C)(C)CC(=O)O was tested, and the “activity, negative = inhibition” value was 3.71%. In the case of O=C(O)CC(O)C(=O)O (configuration not stated), the “activity, negative = inhibition” value was -29%. O=C1NC(O)=NC1(c1ccccc1)c1ccccc1 was tested, and the “activity, negative = inhibition” value was 1.34%. CCC/C=C(\CCC)C(NS(=O)(=O)CC12CCC(CC1=O)C2(C)C)c1ccc(C(=O)OC)cc1 (configuration not stated) was tested, and the AC50 was 5.01 µM (active). C=CCN1CCc2c(cc(O)c(O)c2Cl)[C@H](c2ccccc2)C1 was tested, and the AC50 was 25.1 µM (active). CC[C@@H]1CC(=O)N(SC[C@H](N)C(=O)O)C1=O gave an activity, negative = inhibition of 7.85% [at 11.4 µM]. In the case of CCCCn1nc2cc(C(=O)NCC3CC3)ccc2c1OCC, the “activity, negative = inhibition” value was -8.25%. C/C(CCc1ccc2c(c1)OCO2)=N\N=C1\NC(=O)CC(C(=O)Nc2ccccc2)S1 (configuration not stated) was tested, and the AC50 was 8.91 µM (active). CC1CCN(C(=O)C2CCN(S(=O)(=O)c3cccc4nonc34)CC2)CC1 was tested, and the “activity, negative = inhibition” value was -14.6%. Cc1ccc(NC(=O)CCC(=O)c2ccc(F)cc2)cc1Cl was tested, and the “activity, negative = inhibition” value was -10.9%. In the case of Cc1ccc(SC(C)C(=O)NCc2cccnc2)cc1 (configuration not stated), the “activity, negative = inhibition” value was -6.56%. COCc1cc(=O)[nH]c2cc(NC(=O)C(F)(F)F)c(C)cc12 was tested, and the “activity, negative = inhibition” value was -0.291%. With CN1CCN(c2ncc3nc(-c4cc(F)cc(F)c4)c(=O)n(C4CC4)c3n2)CC1 the “activity, negative = inhibition” value was -3.22%. With Cc1ccc2c(c1)/C(=N/OC(=O)c1ccc(F)cc1)CCS2 the “activity, negative = inhibition” value was -8.38%. Cc1cc(C)n(-c2nc(NCC(C)O)c3c4c(sc3n2)COC(C)(C)C4)n1 (configuration not stated) was tested, and the “activity, negative = inhibition” value was -1.92%. In the case of Cc1nc2c(C#N)c(C)[nH]n2c(=O)c1Cc1ccccc1, the “activity, negative = inhibition” value was -0.766%. CC(C)=CCC/C(C)=C/CO/N=C1/C[C@@H](O)[C@@H](O)[C@@H]2[C@H]3C(=O)N(c4ccc(F)cc4F)C(=O)[C@@H]3CC[C@H]12 was tested, and the “activity, negative = inhibition” value was 6.74% [at 11.4 µM]. In the case of Clc1ccc(C2=C3CCCCn4c(-c5ccccc5)c[n+](c43)C2)cc1, the AC50 was 1 µM (active). For O=C(NCC1CCCO1)c1nn2c(c1Cl)NC(c1ccc(F)cc1)CC2C(F)(F)F (configuration not stated), the “activity, negative = inhibition” value was 1.28%. With COc1ccc(C(=O)N2CCC3(CCCN(C(=O)Nc4cccc(C#N)c4)C3)CC2)cc1 the “activity, negative = inhibition” value was -5.65%. With Cc1noc(C)c1C(=O)N1CCC2(CCCN(C(=O)NC(C)C)C2)CC1 the “activity, negative = inhibition” value was 19.5%. For CCOC(=O)CSc1n[nH]c(-c2cccnc2)n1, the “activity, negative = inhibition” value was 20%. For COc1ccc(N2C(=O)CCC(C(=O)Nc3ccccn3)C2c2ccc(OC)c(OC)c2)cc1 (configuration not stated), the “activity, negative = inhibition” value was 9.02%. With COc1cccc(CNCCNC(=O)c2nonc2N)c1 the AC50 was 3.16 µM (active). For C[C@@H](CC(=O)O)[C@@H](N)C(=O)O, the “activity, negative = inhibition” value was 4.74%. CC(=O)OCC(=O)[C@@]1(OC(C)=O)[C@H](C)C[C@H]2[C@@H]3C[C@H](F)C4=CC(=O)C=C[C@@]4(C)[C@]3(F)[C@H](O)C[C@@]21C was tested, and the AC50 was “inactive”. In the case of CCc1ccc(NC(=O)Cn2nc(C(F)(F)F)c3c2CCC3)cc1, the “activity, negative = inhibition” value was -27%. CCOc1ccc(NC(=O)c2ccc(Br)o2)c([N+](=O)[O-])c1 was tested, and the “activity, negative = inhibition” value was -3.66%. In the case of O=C(N/N=C/C=C/c1ccccc1)c1cc2c(ccc3ccccc32)o1, the “activity, negative = inhibition” value was 15.2%. Compound CCOC(=O)[C@]1(CC(=O)O)CCCC1=O has an activity, negative = inhibition of -6.09% [at 11.4 µM]. In the case of CC(=O)Nc1c(C(=O)N2CCOCC2)cnn1-c1ccc(C)c(C)c1, the “activity, negative = inhibition” value was 5.39%. With COc1ccc2[nH]cc(CCNc3ncnc4ccc(-c5ccccc5CN(C)C)cc34)c2c1 the AC50 was 10 µM (active). With COc1ccccc1CNc1ccnc(-c2ccccc2Cl)n1 the AC50 was 12.6 µM (active). CCC[C@@H]1O[C@@H]2C[C@@H]3[C@H]4CCC5=CC(=O)C=C[C@@]5(C)[C@H]4[C@H](O)C[C@@]3(C)[C@@]2(C(=O)CO)O1 was tested, and the activity, negative = inhibition was 4.49% [at 25.6 µM].
